# Measured values from PubChem BioAssay.
# Active and inactive are the calls of the source. Unless noted, how the calls were made is not given here.
# Legend:
# [1] = reduced mouse 2C T cell binding to pMHC/ICAM-1 vesicles – MLPCN validation set, flow cytometry, LFA-1/ICAM-1 modulator project, pilot screen (AID 2523;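 active means response below a set limit, under 55% cells CD8-positive and vesicle-bound, and CD8 cells' 90th-percentile brightness under 279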;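 on vesicle binding response: mean PE anti-B7-1 fluorescence of CD8+ cells relative to row control; 100% = QL9-loaded vesicles with DMSO vehicle in the same plate row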); conditions: 2C mouse CD8+ T cells, at 7 µM, stronger effect = lower value; double positive events: measured here: CD8+/vesicle+ event percentage
# [2] = target: Integrin beta-1 (Homo sapiens) + Integrin alpha-4 (Homo sapiens) (UniProt P13612+P05556); assay: alpha4beta1 integrin LIBS antibody binding reduction – U937 cells, HUTS-21 mAb, flow cytometry, validation set, VLA-4 allosteric modulator project, pilot screen (AID 2674;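 active means inhibition above 50%, about 3 SD of the validation set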;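 further: antibody binding induced by the VLA-4 ligand LDV present at three times its Kd; 0% = LDV ligand with antibody and no compound and 100% = antibody without LDV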); conditions: HUTS-21 LIBS mAb binding, at 6.7 µM, stronger effect = higher value
# [3] = calorie-restriction mimetic ROS inhibitors, yeast – validation compound set, pilot screen (AID 2706;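 active means superoxide response below 65% of plate, a cut near 3 SD across the whole screen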;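 further: yeast exposed to compound for one week at 30 degrees C before staining; 100% = mean of all compound wells on the same plate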); conditions: S. cerevisiae aging, superoxide DHE fluorescence; at 10 µM; stronger effect = lower value
# [4] = target: Beta-adrenergic receptor kinase 1 (Homo sapiens) (UniProt P25098); assay: GRK2 binders displacing RNA aptamer, biochemical, validation, human GRK2, bead flow cytometry (AID 488806;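 active means aptamer binding inhibition above 30%, about 3 SD of noise from non-fluorescent compounds; inactive means inhibition at or below 30%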); conditions: bead-bound GRK2, FAM-aptamer displacement, at 10 µM, stronger effect = higher value
# [5] = target: AP-2 complex subunit beta (Homo sapiens) (UniProt P63010); assay: beta-arrestin/AP2 interaction blockers – biochemical, validation set, GST-AP2 beads, flow cytometry, pilot screen (AID 504541;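 active means inhibition above 54%, about 3 SD of non-fluorescent compounds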;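 further: AP2 carries R879A mutation and is captured from E. coli lysate; bead-bound FITC arrestin peptide fluorescence measuring arrestin peptide binding to AP2; 0% = DMSO wells and 100% = excess unlabeled arrestin peptide control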); conditions: FITC arrestin peptide, at 10 µM, stronger effect = higher value
# [6] = cytosolic pH regulators acting via V-ATPase – S. cerevisiae, pHLuorin, HTS validation (AID 504600; in the data active means response above about 15%;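 further: plate controls were DMSO for no effect and reference compound for full effect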); conditions: V-ATPase proton transport, at 10 µM, stronger effect = higher value
# [7] = tested on: anti-desmoglein-3 scFv antibody binding to human DSG3; assay: blockers of pathogenic pemphigus antibody–desmoglein-3 binding – biochemical, validation compound set, bead-based, flow cytometry, pilot screen (AID 588368;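 active means binding below the plate cutoff, the plate median minus 3 SD, with a reading above zero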;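 further: signal is the median channel fluorescence of bead-bound GFP antibody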); conditions: Protein G beads, DSG3-Fc, scFv-GFP binding, at 10 µM, stronger effect = lower value
# [8] = tested on: Botulinum neurotoxin type F light chain protease (Clostridium botulinum); assay: Clostridium botulinum type F light chain protease inhibitors, microsphere substrate cleavage, validation (AID 588459); conditions: multiplex microsphere protease substrate cleavage assay, flow cytometry; at 10 µM; stronger effect = higher value
# [9] = target: Botulinum neurotoxin type A (Clostridium botulinum) (UniProt P0DPI0); assay: BoNT/A light chain protease inhibitors, biochemical, multiplex microsphere flow cytometry, validation set (AID 588460); conditions: at 10 µM, stronger effect = higher value
# [10] = target: Lethal factor (Bacillus anthracis) (UniProt P15917); assay: Bacillus anthracis lethal factor inhibition, microsphere flow cytometry protease assay, validation at 10 µM (AID 588461); conditions: multiplex microsphere protease cleavage assay, stronger effect = higher value
# [11] = Nile Red efflux blockade in pump-expressing yeast – validation compound set, multiplex, phenotypic, pilot screen (AID 588506;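 active means efflux inhibition above 0.42, the validation set average plus 4 SD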;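 further: Nile Red retained in cells so higher fluorescence means more efflux inhibition; 0 = negative control wells and 1 = enniatin B 25 µM full block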); conditions: S. cerevisiae pump-expressing triplex, Nile Red efflux flow cytometry; at 10 µM; stronger effect = higher value
# [12] = target: ATP-binding cassette sub-family B member 6 (Homo sapiens) (UniProt Q9NP58); assay: blockers of ABCB6-driven porphyrin uptake – K562-ABCB6 cells, flow cytometry, validation set, pilot screen (AID 588550;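 active means inhibition above the screen-wide mean plus 3 SD, about 51%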;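 further: 0% = DMSO wells and 100% = benzethonium chloride 70 µM positive control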); conditions: K562-ABCB6 porphyrin accumulation, 1 h, at 10 µM, stronger effect = higher value
# [13] = AML differentiation inducers, ER-HoxA9 marrow cells – cell-based, GFP/MAC1 double positive, flow cytometry, validation set, primary screen (AID 588685;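 active means differentiation response of at least 50%, scaled between solvent and reference control, from cells with both markers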;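 further: compound exposure lasts four days before antibody staining and flow analysis; 0% = DMSO wells and 100% = 5 µM fulvestrant positive control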); conditions: stronger effect = higher value
# [14] = hit retest on RPL19A-GFP reporter strain – cell-based, S. cerevisiae, flow cytometry, cherry picks, mother/daughter gates, confirmation (AID 2270;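 active means GFP response below 50% of the DMSO control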); conditions: 3 h, at 10 µM, stronger effect = lower value, 100 = same GFP as DMSO wells
# [15] = yeast TOR pathway reporter LAP4-GFP change – cell-based, cherry picks, flow cytometry, mother/daughter gates, confirmation (AID 2271;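 active means GFP response above 150% of the DMSO control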;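 further: ratio of sample to DMSO plate mean so 100% equals DMSO level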); conditions: S. cerevisiae LAP4-GFP strain, 3 h, at 10 µM, stronger effect = higher value
# [16] = TOR pathway CIT2 reporter hit retest – S. cerevisiae, GFP fusion, cherry picks, mother/daughter gates, confirmation (AID 2274;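 active means GFP response above 150% of the DMSO level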); conditions: S. cerevisiae CIT2-GFP strain, flow cytometry, 3 h, at 10 µM, stronger effect = higher value
# [17] = measured here: daughter cell gate
# [18] = measured here: mother cell gate
# Sequence of ATP-binding cassette sub-family B member 6 (Homo sapiens) (Q9NP58 whole entry, looked up): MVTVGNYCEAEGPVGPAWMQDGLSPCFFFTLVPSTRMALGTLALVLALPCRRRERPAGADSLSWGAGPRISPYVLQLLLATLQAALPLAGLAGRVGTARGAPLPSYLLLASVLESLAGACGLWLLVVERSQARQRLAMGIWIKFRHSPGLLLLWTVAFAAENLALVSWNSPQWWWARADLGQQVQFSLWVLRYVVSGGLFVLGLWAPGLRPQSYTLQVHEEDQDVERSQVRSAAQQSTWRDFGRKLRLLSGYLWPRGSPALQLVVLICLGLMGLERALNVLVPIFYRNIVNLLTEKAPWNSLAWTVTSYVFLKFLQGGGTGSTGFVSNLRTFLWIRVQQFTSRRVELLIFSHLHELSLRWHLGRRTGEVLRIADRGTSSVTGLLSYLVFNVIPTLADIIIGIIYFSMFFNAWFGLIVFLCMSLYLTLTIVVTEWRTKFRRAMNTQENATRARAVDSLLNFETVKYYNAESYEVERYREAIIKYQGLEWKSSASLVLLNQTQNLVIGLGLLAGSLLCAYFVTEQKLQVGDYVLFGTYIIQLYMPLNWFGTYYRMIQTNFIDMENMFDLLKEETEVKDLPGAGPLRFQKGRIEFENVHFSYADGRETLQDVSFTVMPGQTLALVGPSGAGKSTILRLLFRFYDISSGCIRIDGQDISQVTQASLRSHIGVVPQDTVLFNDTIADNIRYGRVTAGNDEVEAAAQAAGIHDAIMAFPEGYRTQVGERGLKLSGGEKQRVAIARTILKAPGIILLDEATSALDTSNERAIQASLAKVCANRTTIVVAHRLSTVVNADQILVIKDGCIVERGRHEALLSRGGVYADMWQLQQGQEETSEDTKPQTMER
# Sequence of Integrin beta-1 (Homo sapiens) + Integrin alpha-4 (Homo sapiens) (P05556 whole entry, looked up): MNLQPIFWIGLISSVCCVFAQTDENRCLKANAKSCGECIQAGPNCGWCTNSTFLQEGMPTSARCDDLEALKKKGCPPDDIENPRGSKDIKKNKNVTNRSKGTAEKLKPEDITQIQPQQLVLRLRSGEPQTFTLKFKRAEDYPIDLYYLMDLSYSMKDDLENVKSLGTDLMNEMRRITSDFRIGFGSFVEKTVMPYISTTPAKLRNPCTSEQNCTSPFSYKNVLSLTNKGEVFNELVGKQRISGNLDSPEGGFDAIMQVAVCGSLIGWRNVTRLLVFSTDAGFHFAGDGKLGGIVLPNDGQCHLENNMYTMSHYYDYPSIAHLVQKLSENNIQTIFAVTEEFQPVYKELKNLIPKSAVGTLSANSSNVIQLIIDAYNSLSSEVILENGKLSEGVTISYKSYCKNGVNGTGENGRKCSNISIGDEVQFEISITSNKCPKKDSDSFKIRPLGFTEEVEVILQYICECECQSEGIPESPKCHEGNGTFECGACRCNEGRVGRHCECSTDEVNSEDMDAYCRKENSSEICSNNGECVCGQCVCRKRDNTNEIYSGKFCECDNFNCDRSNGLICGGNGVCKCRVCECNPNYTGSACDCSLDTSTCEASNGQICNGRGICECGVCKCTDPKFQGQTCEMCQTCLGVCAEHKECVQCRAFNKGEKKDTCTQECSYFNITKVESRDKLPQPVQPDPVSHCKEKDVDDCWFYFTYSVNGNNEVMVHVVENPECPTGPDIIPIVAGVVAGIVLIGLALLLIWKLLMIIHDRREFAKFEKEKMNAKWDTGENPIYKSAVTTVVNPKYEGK
# Sequence of Integrin beta-1 (Homo sapiens) + Integrin alpha-4 (Homo sapiens) (P13612 whole entry, looked up): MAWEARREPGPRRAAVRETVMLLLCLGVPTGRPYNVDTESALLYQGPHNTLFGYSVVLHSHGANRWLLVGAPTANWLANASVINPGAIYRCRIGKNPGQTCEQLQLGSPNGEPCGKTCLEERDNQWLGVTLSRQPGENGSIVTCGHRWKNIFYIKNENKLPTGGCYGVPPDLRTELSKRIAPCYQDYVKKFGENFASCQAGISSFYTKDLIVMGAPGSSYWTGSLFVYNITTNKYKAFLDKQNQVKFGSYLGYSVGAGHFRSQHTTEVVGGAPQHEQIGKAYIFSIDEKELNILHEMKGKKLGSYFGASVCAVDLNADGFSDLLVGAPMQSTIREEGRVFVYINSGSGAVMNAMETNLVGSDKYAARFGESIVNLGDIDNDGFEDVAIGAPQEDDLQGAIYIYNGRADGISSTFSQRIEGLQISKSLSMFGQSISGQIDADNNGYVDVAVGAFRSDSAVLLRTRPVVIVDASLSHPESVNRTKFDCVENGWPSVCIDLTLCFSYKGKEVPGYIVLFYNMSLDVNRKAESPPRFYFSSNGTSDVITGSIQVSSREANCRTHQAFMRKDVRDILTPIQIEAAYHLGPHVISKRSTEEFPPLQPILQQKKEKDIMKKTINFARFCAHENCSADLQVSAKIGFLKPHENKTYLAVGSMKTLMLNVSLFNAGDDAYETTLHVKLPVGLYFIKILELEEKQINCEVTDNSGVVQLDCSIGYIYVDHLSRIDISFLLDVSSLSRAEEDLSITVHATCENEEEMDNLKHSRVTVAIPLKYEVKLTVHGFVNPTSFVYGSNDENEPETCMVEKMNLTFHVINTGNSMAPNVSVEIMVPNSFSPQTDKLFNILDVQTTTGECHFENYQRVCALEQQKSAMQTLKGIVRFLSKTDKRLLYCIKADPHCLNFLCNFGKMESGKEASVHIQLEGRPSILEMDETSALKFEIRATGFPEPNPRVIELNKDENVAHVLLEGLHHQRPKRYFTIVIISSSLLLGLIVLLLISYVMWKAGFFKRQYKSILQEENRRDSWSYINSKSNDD
# Sequence of Beta-adrenergic receptor kinase 1 (Homo sapiens) (P25098 whole entry, looked up): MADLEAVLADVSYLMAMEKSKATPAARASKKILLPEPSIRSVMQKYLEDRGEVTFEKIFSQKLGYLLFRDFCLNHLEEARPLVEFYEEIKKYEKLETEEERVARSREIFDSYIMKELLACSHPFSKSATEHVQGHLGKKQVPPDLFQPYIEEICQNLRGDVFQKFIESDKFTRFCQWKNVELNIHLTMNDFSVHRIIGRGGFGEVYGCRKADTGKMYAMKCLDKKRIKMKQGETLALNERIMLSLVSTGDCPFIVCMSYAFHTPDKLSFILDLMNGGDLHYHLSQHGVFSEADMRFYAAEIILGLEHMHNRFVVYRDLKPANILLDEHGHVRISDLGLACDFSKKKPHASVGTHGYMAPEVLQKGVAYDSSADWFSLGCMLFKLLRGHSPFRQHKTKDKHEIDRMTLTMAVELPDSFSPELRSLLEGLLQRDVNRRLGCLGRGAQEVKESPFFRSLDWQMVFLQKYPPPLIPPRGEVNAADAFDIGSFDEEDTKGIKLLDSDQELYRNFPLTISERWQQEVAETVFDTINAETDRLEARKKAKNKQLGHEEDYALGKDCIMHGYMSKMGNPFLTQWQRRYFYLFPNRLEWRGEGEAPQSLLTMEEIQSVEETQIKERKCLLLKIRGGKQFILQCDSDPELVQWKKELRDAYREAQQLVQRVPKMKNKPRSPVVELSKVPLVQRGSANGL
# Sequence of Botulinum neurotoxin type A (Clostridium botulinum) (P0DPI0 whole entry, looked up): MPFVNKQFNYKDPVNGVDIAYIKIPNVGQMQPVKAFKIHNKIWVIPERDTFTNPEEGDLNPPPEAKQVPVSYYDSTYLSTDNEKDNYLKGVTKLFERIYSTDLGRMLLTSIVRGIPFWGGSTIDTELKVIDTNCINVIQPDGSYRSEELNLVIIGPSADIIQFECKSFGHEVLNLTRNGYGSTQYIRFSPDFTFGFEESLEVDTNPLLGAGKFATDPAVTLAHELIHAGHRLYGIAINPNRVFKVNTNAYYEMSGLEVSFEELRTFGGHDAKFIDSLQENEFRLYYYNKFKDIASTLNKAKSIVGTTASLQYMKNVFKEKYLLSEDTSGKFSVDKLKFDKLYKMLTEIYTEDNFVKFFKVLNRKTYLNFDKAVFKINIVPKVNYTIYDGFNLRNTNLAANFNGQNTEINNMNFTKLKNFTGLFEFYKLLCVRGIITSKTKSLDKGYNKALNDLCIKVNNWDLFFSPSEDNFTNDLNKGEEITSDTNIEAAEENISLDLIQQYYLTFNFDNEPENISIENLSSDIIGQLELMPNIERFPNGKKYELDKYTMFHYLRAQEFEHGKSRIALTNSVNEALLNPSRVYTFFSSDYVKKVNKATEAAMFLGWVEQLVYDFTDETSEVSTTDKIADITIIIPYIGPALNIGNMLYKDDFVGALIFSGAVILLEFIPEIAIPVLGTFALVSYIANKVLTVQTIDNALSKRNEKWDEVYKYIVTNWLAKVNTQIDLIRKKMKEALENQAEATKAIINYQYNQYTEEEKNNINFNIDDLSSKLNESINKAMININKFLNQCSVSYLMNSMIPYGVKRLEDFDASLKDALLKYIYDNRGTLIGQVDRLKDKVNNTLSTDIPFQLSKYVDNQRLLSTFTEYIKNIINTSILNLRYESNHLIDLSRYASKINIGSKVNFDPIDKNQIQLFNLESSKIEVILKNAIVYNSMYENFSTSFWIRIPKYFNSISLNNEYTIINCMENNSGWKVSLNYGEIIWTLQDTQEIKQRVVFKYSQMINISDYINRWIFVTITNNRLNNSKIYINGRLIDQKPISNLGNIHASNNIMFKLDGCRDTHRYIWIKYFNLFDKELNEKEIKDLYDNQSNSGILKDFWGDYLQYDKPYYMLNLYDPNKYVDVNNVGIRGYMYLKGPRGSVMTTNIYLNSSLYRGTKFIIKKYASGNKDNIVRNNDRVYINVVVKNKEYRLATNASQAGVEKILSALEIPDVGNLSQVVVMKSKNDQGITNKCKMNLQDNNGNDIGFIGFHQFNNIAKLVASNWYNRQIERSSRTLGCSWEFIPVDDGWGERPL
smiles,measurement,setting,value
COc1cc(/C=C2\C(=O)NC(=O)N(c3ccccc3)C2=O)c([N+](=O)[O-])cc1OC,double positive events,[1],61.7%
same,vesicle binding response,[1],106% (inactive)
same,inhibition,[2],13.7% (inactive)
same,superoxide response (% of plate),[3],102% (inactive)
same,aptamer binding inhibition,[4],3% (inactive)
same,inhibition,[5],5.39% (inactive)
same,response,[6],3.62% (inactive)
same,binding (% of control),[7],105% (inactive)
same,inhibition,[8],-4.1% (inactive)
same,inhibition,[9],-1.1% (inactive)
same,inhibition,[10],-1.8% (inactive)
same,efflux inhibition (fraction of control),[11],-0.09 (inactive)
same,inhibition,[12],-21% (inactive)
same,differentiation response,[13],-8.96% (inactive)
NCC(O)c1ccc(O)cc1 (stereo not drawn),double positive events,[1],66.5%
same,vesicle binding response,[1],150% (inactive)
same,inhibition,[2],-2.27% (inactive)
same,superoxide response (% of plate),[3],94.8% (inactive)
same,aptamer binding inhibition,[4],2% (inactive)
same,inhibition,[5],-8.51% (inactive)
same,response,[6],2.02% (inactive)
same,binding (% of control),[7],103% (inactive)
same,inhibition,[8],1.9% (inactive)
same,inhibition,[9],1% (inactive)
same,inhibition,[10],6% (inactive)
same,efflux inhibition (fraction of control),[11],-0.35 (inactive)
same,inhibition,[12],8% (inactive)
same,differentiation response,[13],2.46% (inactive)
NC(N)=NC(=O)c1nc(Cl)c(N)nc1N,inhibition,[8],-3.3% (inactive)
same,inhibition,[9],-0.3% (inactive)
C#CCOc1cc(C2C3=C(COC3=O)Nc3cc4c(cc32)OCO4)ccc1OC (stereo not drawn),GFP response vs DMSO,[14],102% (inactive)
same,GFP response vs DMSO,[14]; [17],100%
same,GFP response vs DMSO,[14]; [18],103%
same,GFP response relative to DMSO,[15],113% (inactive)
same,GFP response relative to DMSO,[15]; measured here: daughter cell gate response,106%
same,GFP response relative to DMSO,[15]; measured here: mother cell gate response,114%
same,"GFP response, % of DMSO",[16],107% (inactive)
same,"GFP response, % of DMSO",[16]; [17],103%
same,"GFP response, % of DMSO",[16]; [18],107%
O=C1CSC2N1CCNC21CCCCC1 (stereo not drawn),double positive events,[1],64.1%
same,vesicle binding response,[1],191% (inactive)
same,inhibition,[2],-31.6% (inactive)
same,aptamer binding inhibition,[4],0% (inactive)
same,inhibition,[5],4.77% (inactive)
same,response,[6],2.26% (inactive)
same,binding (% of control),[7],112% (inactive)
same,inhibition,[8],-1% (inactive)
same,inhibition,[9],1% (inactive)
same,inhibition,[10],-3.4% (inactive)
same,efflux inhibition (fraction of control),[11],1.11 (active)
same,inhibition,[12],42% (inactive)
same,differentiation response,[13],28.6% (inactive)
COc1ccc2c3c([nH]c2c1)C(C)=NCC3,double positive events,[1],57.1%
same,vesicle binding response,[1],218% (inactive)
same,inhibition,[2],-16.1% (inactive)
same,superoxide response (% of plate),[3],102% (inactive)
same,aptamer binding inhibition,[4],-10% (inactive)
same,inhibition,[5],10.6% (inactive)
same,response,[6],-11.3% (inactive)
same,binding (% of control),[7],172% (inactive)
same,inhibition,[8],-22.6% (inactive)
same,inhibition,[9],-5.4% (inactive)
same,inhibition,[10],-104% (inactive)
same,efflux inhibition (fraction of control),[11],-0.24 (inactive)
same,inhibition,[12],-229% (inactive)
same,differentiation response,[13],20.8% (inactive)
CCCC(C)(COC(N)=O)COC(=O)NC(C)C (stereo not drawn),double positive events,[1],64.3%
same,vesicle binding response,[1],111% (inactive)
same,inhibition,[2],23.6% (inactive)
same,superoxide response (% of plate),[3],94.5% (inactive)
same,aptamer binding inhibition,[4],6% (inactive)
same,inhibition,[5],-2.17% (inactive)
same,response,[6],9.22% (inactive)
same,binding (% of control),[7],101% (inactive)
same,inhibition,[8],0.5% (inactive)
same,inhibition,[9],1.4% (inactive)
same,inhibition,[10],6.3% (inactive)
same,efflux inhibition (fraction of control),[11],-0.13 (inactive)
same,inhibition,[12],6% (inactive)
same,differentiation response,[13],44.3% (inactive)
Nc1ccc([As](=O)(O)O)cc1,double positive events,[1],53.2%
same,vesicle binding response,[1],190% (inactive)
same,inhibition,[2],7.22% (inactive)
same,superoxide response (% of plate),[3],108% (inactive)
same,aptamer binding inhibition,[4],2% (inactive)
same,inhibition,[5],-9.89% (inactive)
same,response,[6],-3.63% (inactive)
same,binding (% of control),[7],99.6% (inactive)
same,inhibition,[8],-3.5% (inactive)
same,inhibition,[9],-1.7% (inactive)
same,inhibition,[10],6.8% (inactive)
same,efflux inhibition (fraction of control),[11],-0.35 (inactive)
same,inhibition,[12],3% (inactive)
same,differentiation response,[13],-0.2% (inactive)
C[C@H]1CCCC(=O)CCCCCc2cc(O)cc(O)c2C(=O)O1,double positive events,[1],60.2%
same,vesicle binding response,[1],160% (inactive)
same,inhibition,[2],0.59% (inactive)
same,superoxide response (% of plate),[3],101% (inactive)
same,aptamer binding inhibition,[4],-1% (inactive)
same,inhibition,[5],-10.7% (inactive)
same,response,[6],6% (inactive)
same,binding (% of control),[7],106% (inactive)
same,inhibition,[8],-0.4% (inactive)
same,inhibition,[9],-1.7% (inactive)
same,inhibition,[10],4.1% (inactive)
same,efflux inhibition (fraction of control),[11],-0.13 (inactive)
same,inhibition,[12],0% (inactive)
same,differentiation response,[13],5.85% (inactive)
C[C@]12CCC(=O)C=C1CC[C@@H]1[C@@H]2C(=O)C[C@]2(C)C(=O)CC[C@@H]12,double positive events,[1],61%
same,vesicle binding response,[1],259% (inactive)
same,inhibition,[2],6.55% (inactive)
same,superoxide response (% of plate),[3],76.3% (inactive)
same,aptamer binding inhibition,[4],3% (inactive)
same,inhibition,[5],0.49% (inactive)
same,response,[6],-0.42% (inactive)
same,binding (% of control),[7],99.9% (inactive)
same,inhibition,[8],-1.7% (inactive)
same,inhibition,[9],1% (inactive)
same,inhibition,[10],-4.7% (inactive)
same,efflux inhibition (fraction of control),[11],0.12 (inactive)
same,inhibition,[12],-30% (inactive)
same,differentiation response,[13],5.85% (inactive)
COc1ccc(-n2cc(CNCc3cccnc3)c(-c3cccc(F)c3)n2)cc1,inhibition,[8],-3.6% (inactive)
same,inhibition,[9],-0.7% (inactive)
same,inhibition,[10],-8.2% (inactive)
Cn1c(=O)c2c(nc(SCCN3CCCCC3)n2C)n(C)c1=O,inhibition,[8],-1.4% (inactive)
same,inhibition,[9],0.2% (inactive)
same,inhibition,[10],-4.6% (inactive)
